# This is one part of a sample in which hits are shown more often than they occur.
# Pf Dd2 growth – inhibitors of Plasmodium falciparum Dd2 growth. hit rate 4.3% among 120,000. P. falciparum Dd2 growth, SYBR Green, 72 h. Potency, µM (doses to about 28.9 µM), inactives show top-dose activity, negative = inhibition, hits mostly inhibitors; active means well fitted inhibition curve with a large enough effect;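 further: plate controls were DMSO vehicle for no effect and reference drug for full effect; nearly all actives have a fitted effect of over 65% in size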
#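 Infected erythrocytes (Dd2, 0.3% parasitemia, 2.5% hematocrit final) are added to compound in RPMI-1640/Albumax II medium, grown 72 h at 37C in low oxygen, then lysed with saponin/Triton-X containing SYBR Green and read by fluorescence.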
# The depositor's hits bear a star; i = inactive; [ ] = dose if it differs, or a comment. Potency means the concentration at half of the fitted maximal effect.
SMILES,Pf Dd2 growth
COc1ccc(CCNc2nc(SCc3ccc(Cl)cc3)nc3ccccc23)cc1OC,-17%
COc1cc(-c2n[nH]c(=O)n2CCC(=O)O)ccc1O,-2%
COc1ccc(Nc2cc(C(=O)NCc3ccccc3)c3ccccc3n2)c(OC)c1,-13%
COc1cc(CNc2ccc3[nH]c(=O)[nH]c3c2)cc(Br)c1OCc1ccc(F)cc1,13µM*
Cc1nc(-c2ccco2)cc([C@H]2CN3CC[C@H]2C[C@@H]3CNC(=O)c2cccs2)n1,8.9µM*
Cc1ccc(CNC(=O)N2CCC(c3noc(-c4cccnc4)n3)C2)cc1 (stereo not drawn),i[5.79 µM]
CCc1ccc(NC(=O)c2ccc(Cn3nc(N4CCN(c5ccccc5)CC4)ccc3=O)o2)cc1,11µM*
C#CCN(C)C[C@H]1CN2CC[C@H]1C[C@@H]2CNS(=O)(=O)c1ccc(Cl)cc1,i
CCN(CC)S(=O)(=O)c1ccc2oc(C(=O)NCc3ccccc3OC)c(C)c2c1,7.9µM*
O=C(O)CCC(=O)N1Cc2ccccc2CC2(CCCN2CC2CCCCC2)C1 (stereo not drawn),0%
Cc1c(C(=O)OC2CCC(C)CC2)[nH]c2c1C(=O)CC(c1ccc(F)cc1)C2 (stereo not drawn),-17%
COc1ccccc1Nc1cc(C(=O)NC2CCCC2)c2ccccc2n1,17%
CS(=O)(=O)c1ccc(OC[C@H]2C[C@@H](NCc3ccc(F)cc3)[C@H](O)[C@@H]2O)cc1,-22%
Cc1ccc(C)c(CN2C(=O)c3ccccc3S(=O)(=O)c3ccc(C(=O)N4CCN(C)CC4)cc32)c1,5µM*
Cc1ccc(NC(=O)C2CCN(S(=O)(=O)c3cccc4nsnc34)CC2)cc1F,-16%
CC(C)(C)OC(=O)N1CCC(c2c(C(=O)N3CCN(C(=O)c4ccco4)CC3)cnn2-c2ccccc2)CC1,-9%
O=S(=O)(NC[C@H]1C[C@@H]2CCN1C[C@@H]2CN1CCCCC1)c1ccccc1,-5%[44.1 µM]
CCC(NS(=O)(=O)c1ccc(C(=O)NC2CC2)cc1)c1cnn(C)c1 (stereo not drawn),3%
CNC(=O)[C@@H]1CN(C(=O)COc2ccc(Cl)cc2C)C[C@H]1COC,i
NC(=O)C1CCN(CC[C@H]2CN(C(=O)Nc3ccc(C(F)(F)F)cc3)CC[C@H]2CC(=O)O)CC1,1%
Cc1cccc(CN2C(=O)c3ccccc3S(=O)(=O)c3ccc(C(=O)N4CCCC4)cc32)c1,i
Cc1ccc2nc3n(c2c1)[C@@H](CNCc1ccccc1)COC3,i
COc1cccc(CC(=O)N2CCCC(c3nc(C4CCOCC4)no3)C2)c1 (stereo not drawn),29%
CCCNC(=O)c1ccc2nc(CCc3ccccc3)oc2c1,4%
O=C(COc1ccccc1)N1CCC(c2noc(-c3ccncc3)n2)C1 (stereo not drawn),16%[5.79 µM]
SMILES,Pf Dd2 growth
COCCN1C(=O)c2cccn2CC1CNC(=O)c1[nH]nc2c1COc1ccccc1-2 (stereo not drawn),-5%
Cc1ccc(CN2C[C@@H]3C(=O)N(CCCN4CCCC4=O)C(=O)[C@@H]3C2)cc1,-11%
Cc1ccc(-c2cc(C(=O)N3CCC(Cc4nncn4CC4CC4)CC3)c3ccccc3n2)cc1C,2.8µM*
CCc1ccc(NC(=O)Cn2c(C)ccc(NS(=O)(=O)c3ccccc3)c2=O)cc1,-6%
CCCN(CC1CCOC1)C(=O)Nc1cccc(Cl)c1C (stereo not drawn),11%[5.79 µM]
O=C(NCc1ccc(OC(F)(F)F)cc1)N1CCCC(Cn2cnc3cccnc32)C1 (stereo not drawn),7.1µM*
CCCS(=O)(=O)N1CCC(c2noc(-c3cnccn3)n2)C1 (stereo not drawn),22%[5.79 µM]
COCCN1CCC(CN(C)C(=O)C(N)c2c(C)n[nH]c2C)CC1 (stereo not drawn),-7%
COc1ccc(-c2nc(C3CC3)nc3c2CCN(Cc2ccsc2)CC3)cc1,10µM*
O=C1NCCCN1C1CCN(Cc2ccccc2OC(F)(F)F)CC1,-12%[44.1 µM]
Cc1noc(C)c1CC(=O)N[C@@H]1CN(S(C)(=O)=O)C[C@H]1CN(C)C,44%
CN(C)[C@@H](Cc1ccccc1)C(=O)N1CCC(N2CCC(O)CC2)CC1,-4%
CCS(=O)(=O)Nc1ccc(C2(C(=O)NCc3ccccc3)CCCCC2)cc1,i
COc1cccc(-c2nc3cc4c(cc3cc2CN2CCSCC2)OCO4)c1OC,11µM*
Cn1cc(C(=O)N2CCC(N(C3CCOCC3)S(C)(=O)=O)CC2)cn1,143%
CNC(=O)N1CCC(C2CCN(C(=O)Cc3ccc(F)cc3)C2)CC1 (stereo not drawn),-15%
Cc1nc2cc(N3CCC(C(=O)NCCC4=CCCCC4)CC3)cnc2nc1C,-19%
Cc1ccc(CN(C)C2CCc3nn(C)c(=O)n3CC2)o1 (stereo not drawn),17%
O=C(CNC(=O)c1cnccn1)NC1CCCc2c1[nH]c1c(Cl)cccc21 (stereo not drawn),-6%
Cc1cccc(CN2C(=O)c3ccccc3S(=O)(=O)c3ccc(C(=O)OCC4CCCO4)cc32)c1 (stereo not drawn),11%
CCc1nc(-c2c3n(c(=O)n(Cc4cc(F)ccc4F)c2=O)CCCC3)no1,0%
O=C1CC2CCCC(C1)N2C(=O)c1cncc(Br)c1,8%[44.1 µM]
Cn1ccc(NC(=O)C2(C)CCc3cnc(NCc4ccccc4)nc32)n1 (stereo not drawn),-19%[44.1 µM]
Cc1cccc(NC(=O)N2CCCC(Cn3cnc4cccnc43)C2)c1 (stereo not drawn),-17%
CCN1CCN(c2ncc3c(n2)CCN(Cc2ccc(C)s2)C3)CC1,-9%
SMILES,Pf Dd2 growth
COc1ccc(OC)c(S(=O)(=O)N2CCC(OC3CCN(C)CC3)CC2)c1,i
O=C1NCCOCCN(C(=O)Cc2cccc(F)c2)[C@H]2CCC[C@@H]12,40%
CCCC(=O)N1Cc2ccccc2CC2(CCCCN2CC2CCOCC2)C1 (stereo not drawn),8.9µM*
CCc1cc(NCC(O)CN2CCCC2)ncn1 (stereo not drawn),5%
COCC[C@]1(O)CCN(C(=O)CCc2ccccc2Cl)C[C@H]1C,-7%
COCc1cc(C)nc2sc3c(c12)NC(c1ccc(O)c(OC)c1)N(c1ccccc1)C3=O (stereo not drawn),-9%
Cc1nc(CN2CCN(Cc3cc4n(n3)CCNC4)CC2)cs1,14%
Cc1nccn1CC(=O)N1CCC2(CC1)CNC(C(=O)O)C2 (stereo not drawn),-16%
COc1cccc(CN2CCc3nc(N4CCN(c5ncccn5)CC4)ncc3C2)c1,11µM*
O=C(C1CCN(S(=O)(=O)c2cccs2)CC1)N1CCN(c2cccc(Cl)c2)CC1,-15%
O=C(c1ccoc1)N1CCCN(Cc2cn(-c3ccccc3)nn2)CC1,-11%
COc1ccc(-c2cc3ccc(O)c(CN4CCN(C)CC4)c3oc2=O)cc1OC,11µM*
Cc1cc(C(=O)N2CCCN(S(C)(=O)=O)C(c3ccccc3)CC(=O)NCC2)n(C)n1 (stereo not drawn),10%
O=C(CS(=O)(=O)c1nc(-c2ccc(Cl)cc2)cn1-c1ccccc1)Nc1ccc(F)cc1F,-1%
COc1ccc(Nc2cc3c(cn2)CN(CCc2ccccc2)CCN3)cn1,-5%[44.1 µM]
Cc1ccc(CN2CCc3nc(N4CCN(c5ccccc5F)CC4)ncc3C2)cc1C,-7%
Cn1ccnc1CN1CCCC(NC(=O)c2ccc3c(c2)CCCO3)CC1 (stereo not drawn),i
CC(=O)Nc1ccc(S(=O)(=O)N2C[C@@H]3C[C@H](C2)c2ccc(-c4ccccc4C)c(=O)n2C3)cc1,i
CC(NC(=O)Cn1c(-c2cccs2)cc2cc(F)ccc21)c1ccccc1 (stereo not drawn),1.1µM*
CN1Cc2cccn2CC1CNC(=O)c1cccn1C (stereo not drawn),-51%
O=C(CCc1conc1-c1ccccc1F)NCc1cc(F)cc(F)c1,17%
CC(=O)NC[C@H]1C[C@@H]2CCN1C[C@@H]2c1cc(-c2ccccc2)nc(C)n1,i
Cn1c(SCC(=O)Nc2ccc(F)cc2)nc2c([nH]c3ccccc32)c1=O,17%
CN1CCC(O)(Cc2nc3c([nH]2)CC(C)(C)CNC3=O)CC1,11%

# Screening results: PubChem, National Center for Advancing Translational Sciences (NCATS)
